# PubChem BioAssay (NCI)
# This is part of a sample that, as a whole, favours compounds with a hit. Of some 83,000 tested, about 20% had one in any assay.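 A percent growth of 40 corresponds to 60% growth inhibition; 0 means no net growth; -100 means all cells died. Active threshold: below 10.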 Values without a mark were called inactive. The source made the active and inactive calls.
# Experiments:
# Test in all cases: NCI-60 one-dose screen, 48 h (100 = growth as untreated, 0 = no growth, -100 = all killed)
# Settings in all cases: 10 µM unless noted
# [1] = test system: HCT-15 colon
# [2] = test system: HT29 colon
# [3] = test system: SNB-75 CNS
# [4] = test system: SNB-19 CNS
# [5] = test system: U251 CNS
# [6] = test system: PC-3 prostate
# [7] = test system: SK-MEL-5 melanoma
# [8] = test system: UACC-62 melanoma
# [9] = test system: LOX IMVI melanoma
# [10] = test system: SK-MEL-28 melanoma
# [11] = test system: EKVX NSCLC
# [12] = test system: SN12C renal
# [13] = test system: UO-31 renal
# [14] = test system: TK-10 renal
# [15] = test system: ACHN renal
# [16] = test system: CAKI-1 renal
# [17] = test system: A498 renal
# [18] = test system: CCRF-CEM leukemia
# [19] = test system: MOLT-4 leukemia
SMILES,growth [1],growth [2],growth [3],growth [4],growth [5],growth [6],growth [7],growth [8],growth [9],growth [10],growth [11],growth [12],growth [13],growth [14],growth [15],growth [16],growth [17],growth [18],growth [19]
COc1ccc(-c2cc3c(C)nc(N)nc3n(C3CCC(OCCO)CC3)c2=O)cn1 (configuration not stated),3.45% (active),1.24% (active),-50.6% (active),-7.7% (active),-13.8% (active),5.19% (active),-77.3% (active),-52.5% (active),-55.5% (active),-29.4% (active),-4.74% (active),7.14% (active),-33.8% (active),-43.4% (active),-10.3% (active),-43.4% (active),-55.8% (active),14.6%,8.49% (active)
C1=C\COCc2cc(ccc2OCCN2CCCC2)Nc2nccc(n2)-c2cccc(c2)COC/1,1.31% (active),-30.8% (active),-95.8% (active),1.55% (active),-22.6% (active),0.91% (active),-96.5% (active),-68.7% (active),-70.2% (active),-41.8% (active),0.564% (active),-26.6% (active),-29.2% (active),55.3%,3.85% (active),-44.8% (active),-43.3% (active),4.28% (active),-8.61% (active)
Cc1cc(O)cc(-c2c(-c3ccnc(-c4cccnc4)c3)cnn2C)c1,74%,60.7%,16.4%,96.4%,69.3%,47.8%,56.5%,62.1%,61.5%,60.8%,89.5%,58.9%,36.1%,51%,39.5%,42.3%,5.82% (active),61.7%,54.8%
COCc1c(-c2ccc(NC(=O)Nc3cc(C(F)(F)F)ccc3F)c(F)c2)c2c(N)ncnn2c1CN1CCOCC1,-21% (active),-26.8% (active),-95.8% (active),-14.9% (active),-35.5% (active),-25.4% (active),-78.9% (active),-38.8% (active),-81.7% (active),-6.65% (active),-25.4% (active),-10.8% (active),-20% (active),-43% (active),-1.81% (active),-11.4% (active),-64.3% (active),5.76% (active),-5.86% (active)
O=C(CNc1nc2ccccc2s1)Nc1ccc(-c2nc3ccccc3s2)cc1,105%,109%,99%,100%,89.1%,95%,103%,94.6%,75.8%,113%,110%,103%,80.5%,96.7%,107%,100%,93.8%,111%,84.2%
CCN1CCN(Cc2ccc(Cc3ncc(F)c(-c4cc(F)c5nc(C)n(C(C)C)c5c4)n3)nc2)CC1,32.9%,13.2%,21.2%,47.8%,45.7%,38.7%,34.2%,69.1%,-80.4% (active),64.4%,59.6%,48.9%,11.8%,35.1%,27.3%,24%,34.5%,22.3%,13.4%
O=C(Nc1ccc(-c2ccnc(Nc3ccc(N4CCOCC4)cc3)n2)cc1)[C@@H]1CCCN1,23.3%,18.6%,-1.55% (active),83.4%,51.4%,61.2%,49.2%,68.5%,30.4%,54.5%,71.7%,45.6%,26.5%,71.6%,44.1%,29.9%,26.2%,28.1%,21.7%
COC(=O)[C@H](Cc1ccccc1)NC(=O)[C@@H](OC)[C@@H]1Cc2cc3cc(OC4CC(OC5CC(O)C(O)C(C)O5)C(O)C(C)O4)c(C)c(O)c3c(O)c2C(=O)[C@H]1OC1CC(OC2CC(OC3CC(C)(O)C(O)C(C)O3)C(O)C(C)O2)C(O)C(C)O1 (some centres not stated),5.61% (active),4.24% (active),-86.8% (active),4.82% (active),2.62% (active),-9.57% (active),-78% (active),-56.6% (active),-18.2% (active),-27% (active),-2.04% (active),4.42% (active),-7.79% (active),6.76% (active),-8.69% (active),15.3%,-40.3% (active),4.07% (active),-5.77% (active)
Cc1oc2c(C(=O)N/N=C\c3ccc(O)cc3O)c[nH]c2c1C,9.44% (active),25.6%,40.2%,35.5%,20.2%,43.4%,23.6%,2.05% (active),-7.96% (active),32.1%,26.6%,44.5%,-0.347% (active),6.21% (active),-7.76% (active),1.53% (active),44.6%,23.9%,8.56% (active)
CC(=O)c1cnc2ccc(-c3cc(Cl)c(O)c(Cl)c3)nc2c1NC1CCC(CN(C)C)CC1 (configuration not stated),0.375% [2.5 µM] (active),0.58% [2.5 µM] (active),-96.9% [2.5 µM] (active),5.41% [2.5 µM] (active),-26.6% [2.5 µM] (active),-12% [2.5 µM] (active),-86.5% [2.5 µM] (active),-70.9% [2.5 µM] (active),-61.2% [2.5 µM] (active),-39.8% [2.5 µM] (active),-15.9% [2.5 µM] (active),-7.95% [2.5 µM] (active),-33.1% [2.5 µM] (active),-59.7% [2.5 µM] (active),-0.784% [2.5 µM] (active),-49.4% [2.5 µM] (active),-88% [2.5 µM] (active),1.45% [2.5 µM] (active),-36.4% [2.5 µM] (active)
O=C1NC(=O)C(c2cnc3ccccn23)=C1c1cn2c3c(cc(F)cc13)CN(C(=O)N1CCCCC1)CC2,56.7%,22.9%,37.4%,71.1%,36.3%,41.8%,32.8%,40.1%,27.5%,76.8%,68.6%,63.2%,28.8%,56.1%,39.7%,43.5%,-10.5% (active),27.9%,12.1%
CCN(CC)c1cc2oc3cc(N)cc(=N)c-3nc2cc1C,37.8%,86.7%,11.6%,69.7%,19.4%,39.2%,-2.64% (active),30.8%,-0.53% (active),34.3%,50.5%,31.1%,67.9%,13.2%,17.6%,42.5%,82%,15.3%,29.1%
COc1ccc(Cc2cc(-c3ccccc3C)n[nH]c2=O)cc1,107%,98.1%,72.7%,87.1%,100%,81.7%,99.2%,94.8%,109%,106%,108%,92.3%,76.8%,116%,104%,109%,87.2%,-41.2% (active),96.9%
Cc1nc(Nc2n[nH]c3c2CN(C(=O)N[C@H](CN(C)C)c2ccccc2)C3(C)C)c2sccc2n1,20%,-29.6% (active),-80% (active),0.125% (active),-22.7% (active),-10% (active),-84.9% (active),-87% (active),-41.3% (active),-33.7% (active),12.9%,-6.2% (active),-11.3% (active),-30.1% (active),3.72% (active),-5.88% (active),-72.9% (active),1.05% (active),-0.869% (active)
Cc1c(CN2CCN(C(=O)[C@H](C)O)CC2)sc2c(N3CCOCC3)nc(-c3cnc(N)nc3)nc12,2.93% (active),-13% (active),-47.4% (active),3.17% (active),6.95% (active),8.68% (active),-36.3% (active),-62.6% (active),0.99% (active),-30% (active),1.75% (active),4.45% (active),-30.6% (active),-31.4% (active),-11% (active),-17.8% (active),-52.9% (active),7.59% (active),1.65% (active)
Clc1ccc(C(Cn2ccnc2)OCc2ccsc2Cl)c(Cl)c1 (configuration not stated),42.5%,30%,56.4%,68.4%,54.7%,31.1%,31.2%,41.9%,43.7%,77.2%,48.4%,65.6%,25.8%,71.6%,56.9%,42.4%,49.8%,43.4%,17.3%
O=C(Nc1nc2cccc(-c3ccc(CN4CCS(=O)(=O)CC4)cc3)n2n1)C1CC1,94.7%,65.4%,90.3%,48%,65.3%,76.9%,74.6%,87.6%,60.4%,90.2%,106%,76.8%,75.3%,66.3%,93.6%,88.4%,60.8%,30.9%,41%
CC[C@@H]1C(=O)N(C)c2cnc(Nc3ccc(C(=O)NC4CCC(N5CCN(CC6CC6)CC5)CC4)cc3OC)nc2N1C(C)C (some centres not stated),2.76% (active),-25.9% (active),-8.67% (active),25.9%,-16.3% (active),9.7% (active),-96.5% (active),-47.3% (active),-72.1% (active),-72.3% (active),21.2%,7.06% (active),-52.3% (active),19.9%,-3.77% (active),10.6%,-51.8% (active),0.0303% (active),-19.6% (active)
NC1(c2ccc(-c3nc4ccn5c(=O)[nH]nc5c4cc3-c3ccccc3)cc2)CCC1,15.2%,-7.85% (active),-8.24% (active),18.1%,-3.88% (active),21.3%,-85.7% (active),47.5%,-57.6% (active),-66.7% (active),40.6%,50.9%,28.6%,44.3%,36.2%,32.3%,-62.8% (active),1.33% (active),-13.2% (active)
Cn1cc(-c2ccc(F)c(C(F)(F)F)c2)nc1C1CCN(c2ncnc3[nH]ncc23)CC1,70%,60.8%,-15% (active),52.5%,48%,71%,95.1%,75.7%,69.4%,86.2%,88%,63.7%,63.8%,66.6%,73.4%,62.2%,66.5%,72.4%,65.5%
CCN(CC)CCN1C(=O)c2cccc3c(-c4ccc5c(c4)ncn5C4CCCCC4)ccc(c23)C1=O,8.61% (active),0.739% (active),4.41% (active),32.6%,14.7%,5.21% (active),-96.6% (active),22%,-81.6% (active),-38.2% (active),15.6%,23.8%,-23.7% (active),32.1%,10%,19.7%,-11.6% (active),11.4%,-9.62% (active)
Cc1cccc(C)c1N1C(c2ccccc2)=NNC12C=CC(=O)c1c(O)cccc12 (configuration not stated),32.8%,89.4%,96.7%,69.7%,40.9%,38.8%,-37.2% (active),24.5%,7.95% (active),110%,91.3%,72.5%,48.4%,111%,88.6%,101%,109%,95.9%,76.9%
Cc1ncc(-c2ccnc(Nc3ccc(S(C)(=O)=O)cc3)n2)n1C(C)C,1.34% (active),-16.6% (active),-37.9% (active),7.36% (active),3.47% (active),-11.1% (active),-55.5% (active),-71.5% (active),3.16% (active),-41.8% (active),-10.5% (active),0.723% (active),-9.24% (active),-3.89% (active),0.0849% (active),9.99% (active),-42.6% (active),4.05% (active),-32.6% (active)
